The antibiotic and cytotoxicity screens of Wong et al. (2023)
Out of some 39,000 compounds screened, about 1,500 (3.8%) were called active. The sample holds actives, similar compounds and a random draw of the others, so the mix is not that of the screen.

What follows are compounds tested on HSkMC (human skeletal muscle cells) (assay: cytotoxicity call (relative viability < 0.9)). Conditions: 10 µM.
With CO[C@H]1CN(C)C(=O)c2cc(NS(=O)(=O)CC(F)(F)F)ccc2OC[C@@H](C)N(C(=O)NC(C)C)C[C@@H]1C the cytotoxicity call was “inactive”.
In the case of C[C@@H]1CN([C@H](C)CO)C(=O)Cc2cc(NC(=O)Cc3cn(C)c4ccccc34)ccc2O[C@H]1CN(C)Cc1ccc(-c2ccccc2)cc1, the cytotoxicity call is reported as “active”.
With C[C@H](CO)N1C[C@H](C)[C@@H](CN(C)Cc2ccc(C(F)(F)F)cc2)OCCCC[C@H](C)Oc2ccc(NC(=O)Nc3ccccc3)cc2C1=O the cytotoxicity call was “inactive”.
For Cc1ccc(S(=O)(=O)Nc2ccc3c(c2)C(=O)N([C@H](C)CO)C[C@H](C)[C@H](CN(C)S(=O)(=O)c2ccc(F)cc2)OCCCC[C@H](C)O3)cc1, the cytotoxicity call was “inactive”.
In the case of C[C@H](CO)N1C[C@H](C)[C@H](CN(C)S(=O)(=O)c2ccc(F)cc2)Oc2ncc(C#CCN(C)C)cc2C1=O, the cytotoxicity call is reported as “inactive”.
For C[C@H](CO)N1C[C@H](C)[C@@H](CN(C)C(=O)c2ccncc2)Oc2cc(-c3cccc(C#N)c3)ccc2S1(=O)=O, the cytotoxicity call was “inactive”.
For C[C@H](CO)N1C[C@H](C)[C@@H](CN(C)C(=O)CN(C)C)Oc2cc(-c3cncnc3)ccc2S1(=O)=O, the cytotoxicity call was “inactive”.
COc1ccc(NC(=O)N(C)C[C@@H]2OCCCC[C@H](C)Oc3ccc(NC(=O)Nc4cccc5ccccc45)cc3C(=O)N([C@H](C)CO)C[C@@H]2C)cc1 was tested, and the cytotoxicity call was “inactive”.
O=C(/C=C/c1ccc(O)c(O)c1)O[C@H]1[C@H](O)C[C@](OC(=O)/C=C/c2ccc(O)c(O)c2)(C(=O)O)C[C@H]1O was tested, and the cytotoxicity call was “inactive”.
With O=C(O)CNC(=O)[C@H]1COc2ccccc2O1 the cytotoxicity call was “inactive”.
In the case of C[C@H](CO)N1C[C@H](C)[C@H](CN(C)Cc2ccc(Cl)c(Cl)c2)Oc2ccc(NC(=O)Cc3cn(C)c4ccccc34)cc2CC1=O, the cytotoxicity call is reported as “inactive”.
With Cc1ccc(S(=O)(=O)Nc2ccc3c(c2)C(=O)N([C@H](C)CO)C[C@@H](C)[C@H](CN(C)Cc2ccc(-c4ccccc4)cc2)O3)cc1 the cytotoxicity call was “inactive”.
In the case of COc1ccc2c3c([nH]c2c1)[C@H](CO)N(C[C@]13CCN(CCc2ccccc2)CC1)C(=O)CN1CCOCC1, the cytotoxicity call is reported as “inactive”.
CO[C@@H]1CN(C)C(=O)c2ccc(NS(C)(=O)=O)cc2OC[C@H](C)N(C(=O)CN(C)C)C[C@@H]1C was tested, and the cytotoxicity call was “inactive”.
For C[C@H]1CN([C@@H](C)CO)C(=O)c2cccc(NS(=O)(=O)c3cccs3)c2O[C@@H]1CN(C)Cc1ccc(Oc2ccccc2)cc1, the cytotoxicity call was “inactive”.
With CC(C)Oc1cccc(CC(=O)N2CCC[C@](CC[N+]34CCC(c5ccccc5)(CC3)CC4)(c3ccc(Cl)c(Cl)c3)C2)c1 the cytotoxicity call was “inactive”.
In the case of CCN(CC)CCS(=O)(=O)[C@@H]1CCN2C(=O)c3coc(n3)CC(=O)C[C@H](O)/C=C(C)/C=C\CNC(=O)/C=C/[C@@H](C)[C@H](C(C)C)OC(=O)[C@@H]12, the cytotoxicity call is reported as “inactive”.
In the case of C[C@@H]1CCCCO[C@H](CN(C)Cc2ccc(Cl)c(Cl)c2)[C@@H](C)CN([C@@H](C)CO)C(=O)c2cc(NC(=O)Nc3ccc4c(c3)OCO4)ccc2O1, the cytotoxicity call is reported as “inactive”.
For C[C@@H]1CN([C@H](C)CO)C(=O)Cc2cc(NC(=O)Cc3ccccc3)ccc2O[C@@H]1CN(C)Cc1ccc(Cl)c(Cl)c1, the cytotoxicity call was “active”.
With O=C1C=CC(=O)N1 the cytotoxicity call was “active”.
With COc1ccc(S(=O)(=O)N(C)C[C@H]2Oc3ccc(NC(=O)CCCN(C)C)cc3CC(=O)N([C@H](C)CO)C[C@@H]2C)cc1 the cytotoxicity call was “inactive”.
In the case of C[C@@H]1CN([C@H](C)CO)C(=O)Cc2cc(NC(=O)Nc3ccc(C(F)(F)F)cc3)ccc2O[C@@H]1CN(C)Cc1ccc(Oc2ccccc2)cc1, the cytotoxicity call is reported as “active”.
For C[C@@H]1CN([C@@H](C)CO)C(=O)Cc2cc(NS(=O)(=O)c3ccccc3)ccc2O[C@@H]1CN(C)Cc1ccc(C(=O)O)cc1, the cytotoxicity call was “inactive”.
With Cc1ccc(O)c(C(C)(C)C)c1 the cytotoxicity call was “inactive”.
For C=CC[C@H](CC(=O)N(CCO)Cc1ccccc1)C(=O)NC[C@H](OC(=O)[C@@H](CC=C)Cc1ccc(F)cc1)c1ccccc1, the cytotoxicity call was “active”.
In the case of COc1ccc(C#Cc2ccc3c(c2)[C@]2(C(=O)N3)[C@H](C(N)=O)[C@H]3C(=O)O[C@H](c4ccccc4)[C@H](c4ccccc4)N3[C@@H]2c2ccc(OCCO)cc2)cc1, the cytotoxicity call is reported as “inactive”.
Cc1ccc(S(=O)(=O)Nc2ccc3c(c2)CC(=O)N([C@@H](C)CO)C[C@H](C)[C@@H](CN(C)Cc2ccc(C(F)(F)F)cc2)O3)cc1 was tested, and the cytotoxicity call was “active”.
In the case of C[C@H](CO)N1C[C@H](C)[C@H](CN(C)Cc2ccc(-c3ccccc3)cc2)Oc2ccc(NC(=O)Nc3ccccc3)cc2CC1=O, the cytotoxicity call is reported as “inactive”.
C[C@@H]1CN([C@H](C)CO)C(=O)c2cc(NC(=O)c3ccncc3)ccc2O[C@@H](C)CCCCO[C@@H]1CN(C)C(=O)Nc1cccc2ccccc12 was tested, and the cytotoxicity call was “inactive”.
With CC(C)NC(=O)N(C)C[C@H]1Oc2ccc(NC(=O)NC3CCCCC3)cc2C(=O)N([C@@H](C)CO)C[C@H]1C the cytotoxicity call was “inactive”.
In the case of Cc1ccc(-c2ccc3c(c2)O[C@H](CN(C)C(=O)Nc2ccc(C(F)(F)F)cc2)[C@@H](C)CN([C@@H](C)CO)S3(=O)=O)cc1, the cytotoxicity call is reported as “active”.
CCN(CC)CCNC(=O)COc1ccc(OC)cc1.Cl was tested, and the cytotoxicity call was “inactive”.
CN(C)CCCNC(=O)C[C@@H]1CC[C@H](NS(=O)(=O)c2ccccc2)[C@@H](CO)O1 was tested, and the cytotoxicity call was “inactive”.
With C[C@@H]1CN([C@H](C)CO)C(=O)c2cc(NS(=O)(=O)c3ccc(Cl)cc3)ccc2O[C@@H]1CN(C)Cc1ccc(Cl)c(Cl)c1 the cytotoxicity call was “active”.
For C[C@H](CO)N1C[C@H](C)[C@@H](CN(C)Cc2ccc(Oc3ccccc3)cc2)Oc2c(NC(=O)Nc3ccc(C(F)(F)F)cc3)cccc2C1=O, the cytotoxicity call was “active”.
For CC(C)NC(=O)N(C)C[C@@H]1OCCCC[C@H](C)Oc2ccc(NC(=O)Nc3ccc(F)cc3)cc2C(=O)N([C@H](C)CO)C[C@@H]1C, the cytotoxicity call was “inactive”.
In the case of O=C(C[C@@H]1C[C@@H]2c3cc(NC(=O)Nc4ccc(C(F)(F)F)cc4)ccc3O[C@@H]2[C@@H](CO)O1)NCCc1ccccc1, the cytotoxicity call is reported as “inactive”.
CC(C)n1c(C=CC(O)CC(O)CC(=O)[O-])c(-c2ccc(F)cc2)c2ccccc21.[Na+] (stereo not given) was tested, and the cytotoxicity call was “inactive”.
With C=CCC[C@@H](Cc1ccc(F)cc1)C(=O)OC[C@@H](Cc1c[nH]c2ccccc12)NC(=O)[C@@H](CC=C)CC(=O)N[C@@H](CO)Cc1ccccc1 the cytotoxicity call was “inactive”.
For Nc1cnc2ncc(N)cc2c1, the cytotoxicity call was “inactive”.
O=C(N[C@@H](c1ccc(-c2ccccc2)cc1)c1cnccn1)C1CCN(CCOc2ccc(F)cc2)CC1 was tested, and the cytotoxicity call was “inactive”.
For COc1ccc(NC(=O)N(C)C[C@H]2Oc3ccc(NC(=O)CCCCCC(=O)Nc4ccccc4N)cc3C(=O)N([C@@H](C)CO)C[C@@H]2C)cc1, the cytotoxicity call was “inactive”.
CON(C)c1nc(Oc2ccc(=O)[nH]n2)nc(N(C)C)n1 was tested, and the cytotoxicity call was “inactive”.
With C[C@@H]1CN([C@@H](C)CO)C(=O)c2cccc(NC(=O)Nc3ccc(F)cc3)c2O[C@H]1CN(C)Cc1ccc(-c2ccccc2)cc1 the cytotoxicity call was “active”.
For C[C@@H]1CN([C@@H](C)CO)C(=O)c2cccc(NC(=O)c3ccc(-c4nccs4)cc3)c2O[C@@H]1CN(C)Cc1ccc(C(=O)O)cc1, the cytotoxicity call was “inactive”.
With COC(=O)C=Cc1cc(OC)c(OC)c(OC)c1 the cytotoxicity call was “inactive”.
In the case of O=C1N(Cc2ccccc2)Cc2ccccc2C[C@@]12N=C(c1ccc(OCCCO)cc1)O[C@H]2c1ccccc1, the cytotoxicity call is reported as “active”.
C[C@@H]1CCCCO[C@@H](CN(C)C(=O)CCC(F)(F)F)[C@@H](C)CN([C@@H](C)CO)C(=O)c2cc(NC(=O)c3ccccc3)ccc2O1 was tested, and the cytotoxicity call was “inactive”.
For CC(C)CCCC(C)C1CCC2C3CC(=O)C4CC(O)CCC4(C)C3CCC12C (stereo not drawn) [5alpha-CHOLESTAN-3beta-OL-6-ONE ], the cytotoxicity call was “inactive”.
O=C(N[C@@H]1C=C[C@@H](CC(=O)N2CCOCC2)O[C@@H]1CO)c1ccc2c(c1)OCO2 was tested, and the cytotoxicity call was “inactive”.
In the case of C[C@@H]1CCCCO[C@@H](CN(C)C(=O)c2ccccc2)[C@@H](C)CN([C@H](C)CO)C(=O)c2cc(NS(=O)(=O)c3ccc(Cl)cc3)ccc2O1, the cytotoxicity call is reported as “inactive”.
In the case of C[C@@H]1CN([C@@H](C)CO)C(=O)c2cc(NC(=O)c3ccccc3)ccc2O[C@@H](C)CCCCO[C@H]1CN(C)CC1CCCCC1, the cytotoxicity call is reported as “inactive”.
With Cc1noc(C)c1S(=O)(=O)N(C)C[C@H]1Oc2ccc(NC(=O)Cn3cnnn3)cc2CC(=O)N([C@@H](C)CO)C[C@@H]1C the cytotoxicity call was “inactive”.
C[C@@H]1CN([C@@H](C)CO)C(=O)c2cc(-c3cccc(C(=O)N(C)C)c3)cnc2O[C@@H]1CN(C)C(=O)Cc1ccccn1 was tested, and the cytotoxicity call was “inactive”.
For C[C@@H]1CN([C@H](C)CO)C(=O)Cc2cc(NC(=O)Cc3cn(C)c4ccccc34)ccc2O[C@@H]1CN(C)Cc1ccc(Cl)c(Cl)c1, the cytotoxicity call was “inactive”.
With C[C@@H]1CN([C@@H](C)CO)C(=O)c2cc(NS(=O)(=O)c3ccc(Cl)cc3)ccc2O[C@@H](C)CCCCO[C@H]1CN(C)C(=O)Cc1ccccc1 the cytotoxicity call was “inactive”.
With COc1ccc(S(=O)(=O)Nc2ccc3c(c2)C(=O)N([C@H](C)CO)C[C@@H](C)[C@H](CN(C)Cc2ccc(Cl)c(Cl)c2)OCCCC[C@@H](C)O3)cc1 the cytotoxicity call was “inactive”.
For C[C@H]1CN([C@@H](C)CO)C(=O)Cc2cc(NS(=O)(=O)c3ccc(Cl)cc3)ccc2O[C@H]1CN(C)Cc1ccc(-c2ccccc2)cc1, the cytotoxicity call was “active”.
For CN(C)C(=O)c1ccc(-c2cccc(-c3nc(C(=O)NCc4ccccc4)cc4c3[C@@H](CCO)N([S@](=O)C(C)(C)C)C4)c2)cc1, the cytotoxicity call was “inactive”.
With COc1ccccc1C(=O)Nc1ccc2c(c1)C(=O)N(C)[C@@H]1CC[C@H](CC(=O)NCc3ccc(Cl)c(Cl)c3)O[C@H]1CO2 the cytotoxicity call was “inactive”.
With O=C1C=CC(=O)N1c1ccc(O)cc1 the cytotoxicity call was “active”.
With C[C@@H]1CCCCO[C@@H](CN(C)Cc2ccc(Cl)c(Cl)c2)[C@@H](C)CN([C@@H](C)CO)C(=O)c2cc(NS(=O)(=O)c3ccc(Cl)cc3)ccc2O1 the cytotoxicity call was “active”.
